This excerpt belongs to a sample that is enriched for hits.
Calb biofilm kill: kills Candida albicans biofilms. C. albicans biofilm + clotrimazole, Alamar Blue. inhibition, % at 6 µM. actives 0.14% (n = 85,000);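 active = inhibition above 20%; inactive = inhibition below 20%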;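 also: preformed 24 hr biofilms exposed to compound for 48 hr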
HePTP inhibitor: human HePTP phosphatase inhibition; P35236; recombinant HePTP phosphatase activity, OD absorbance; inhibition, % at 20 µM; actives 0.64% (n = 110,000); AID 521; in the data active = inhibition above about 50%
PLAP activator: human PLAP activation; P05187; activation fold at 20 µM; purified PLAP enzyme, luminescent substrate read-out; hits give high values; actives 1.2% (n = 96,000); in the data active = activation fold above about 2
Target sequence (P05187 whole entry, looked up): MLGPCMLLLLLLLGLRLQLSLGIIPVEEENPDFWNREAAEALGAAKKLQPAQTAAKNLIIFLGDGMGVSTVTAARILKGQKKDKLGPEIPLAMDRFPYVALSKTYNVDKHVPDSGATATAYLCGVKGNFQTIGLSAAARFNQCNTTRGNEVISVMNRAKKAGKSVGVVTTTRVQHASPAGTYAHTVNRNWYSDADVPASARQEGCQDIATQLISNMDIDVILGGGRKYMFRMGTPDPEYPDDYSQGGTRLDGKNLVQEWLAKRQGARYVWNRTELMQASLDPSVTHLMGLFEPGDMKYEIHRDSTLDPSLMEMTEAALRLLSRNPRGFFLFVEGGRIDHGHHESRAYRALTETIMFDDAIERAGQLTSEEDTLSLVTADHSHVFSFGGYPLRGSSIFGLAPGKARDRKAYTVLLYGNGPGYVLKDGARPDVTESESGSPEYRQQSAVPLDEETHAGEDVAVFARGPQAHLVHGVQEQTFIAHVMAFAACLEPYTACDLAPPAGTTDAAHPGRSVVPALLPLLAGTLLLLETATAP
D1 mod: allosteric modulators of human D1 dopamine receptor; P21728; HEK293 D1, CRE-luciferase, dopamine EC30 potentiation; actives deviate in either direction; B-score at 10 µM; actives 5.9% (n = 58,000);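 active = luminescence count or its row- and column-corrected plate score outside the 99.7% band of the plate's sample wells, on either side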
hDAT+cocaine: human DAT dopamine uptake with cocaine, either direction. actives 1.3% (n = 110,000). B-score at 10 µM. AID 449768. LLC-PK1 hDAT cells, [14C]-dopamine uptake with cocaine IC80; actives deviate in either direction. Q01959;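 active = Z score or B-score, a plate-position-corrected score, falls beyond the plate's 99.7% confidence bounds, in either direction; inactive = both scores lie inside the 99.7% bounds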
TNAP act DEA: human TNAP activation, intermediate phosphate acceptor | purified TNAP, CDP-star luminescence, 100 mM DEA, 30 min; hits give high values; scale: 0 levamisole-inhibited, 1 vehicle-only enzyme | activation factor at 20 µM | 64,000 tested, under 10 active | AID 813;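 active = activation factor of at least 2 at 20 µM, relative to controls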
Numbers stand for hits; . = inactive; / = no result given.

SMILES	Calb biofilm kill	HePTP inhibitor	PLAP activator	D1 mod	hDAT+cocaine	TNAP act DEA
COc1cc(Br)c(CNc2cccc(C)c2)cc1OC	/	.	/	/	/	/
CCCCOC(=O)CSc1nnc(N)s1	.	.	.	.	-2.4	.
O=C(Nc1ccccc1)c1ccc(NCc2cccnc2)c(S(=O)(=O)N2CCOCC2)c1	.	.	.	.	-8	.
COc1ccc(OCC(=O)N/N=C/c2ccc(C)cc2)cc1	/	.	/	/	/	/
CCCOC(=O)c1ccc(-n2nnnc2SCC(=O)N2CCCCC2)cc1	.	.	.	-3.7	.	.
CCOc1ccc(NC(=O)c2cc(OCC)c(OCC)c(OCC)c2)c([N+](=O)[O-])c1	/	54	/	/	/	/
CCOC(=O)c1[nH]c(=O)[nH]c1COC(=O)c1cc2ccccc2o1	/	.	2.2	.	.	.
C=CCc1cc(/C=C2\C(=O)NC(=O)N(c3cc(C)cc(C)c3)C2=O)cc(OC)c1OC	/	.	/	/	/	/
O=C1N=c2ccccc2=C1c1s/c(=N/N=C2/C(=O)Nc3ccccc32)n(-c2ccc(O)cc2)c1O	/	98	/	/	/	/
Cn1c(NN)nc2c(c1=O)C(C)(C)Cc1ccccc1-2	/	.	/	/	/	/
O=C(Nc1ccccc1C(=O)O)c1ccc2c(c1)C(=O)N(C1CCCCC1)C2=O	/	101	/	/	/	/
O=C(/C=C/c1cccc([N+](=O)[O-])c1)Nc1ccc(N2CCOCC2)cc1	/	.	/	/	/	/
CCc1cc2c(=O)c(Oc3ccccc3)c(C)oc2cc1O	.	.	.	.	-2.5	.
O=C1N=c2ccccc2=C1c1sc(=O)n(-c2cccc(O)c2)c1O	/	.	/	/	/	/
COc1cccc(C(=O)NCc2nnc(SCC(=O)Nc3nccs3)n2-c2ccccc2)c1	.	.	/	.	.	.
COc1ccc(NS(=O)(=O)c2ccccc2)cc1OC	/	.	/	/	/	/
COc1ccc(C(=O)Nn2c(SCC(=O)NCC3CCCO3)nc3ccccc3c2=O)cc1 (stereo not drawn)	.	.	.	-5.42	-8.45	.
CCC(C)N=CC1=C(O)C(C(=O)OC)C(C)(C)CC1=O (stereo not drawn)	.	.	/	/	.	/
CN1CCN(c2oc(-c3ccco3)nc2S(=O)(=O)c2ccccc2)CC1	.	.	.	.	.	.
Cc1c(NC(=O)COC(=O)C(c2ccc(Cl)cc2)C(C)C)c(=O)n(-c2ccccc2)n1C (stereo not drawn)	/	/	.	/	-7.86	/
Cc1ccc2nsnc2c1S(=O)(=O)N1CCN(Cc2ccc3c(c2)OCO3)CC1	.	.	.	.	5.4	.
Cc1cc(C)c2c(n1)nn1c(N3CCN(Cc4ccccc4)CC3)cc(C)nc21	.	.	2.1	.	/	.
CC1(C)Cc2ccccc2C2=C(C(=O)N3CCOCC3)C(=O)C(=O)N21	/	.	/	/	/	/
Cc1n[nH]c(C)c1S(=O)(=O)N(CC(=O)Nc1ccc2c(c1)OCCO2)c1ccc(C(C)C)cc1	.	.	2	.	.	.
CCN(CC)c1ccc(NC(=O)c2ccccc2F)cc1	.	.	.	-5	.	.
SMILES	Calb biofilm kill	HePTP inhibitor	PLAP activator	D1 mod	hDAT+cocaine	TNAP act DEA
Cc1ccc(C(=O)N/C(=C/c2ccc(Br)cc2)C(=O)N2CCOCC2)cc1	/	.	/	/	/	/
CN1CCN(c2nc(-c3cccnc3)nc3ccccc23)CC1	.	.	.	/	.	.
C=CCNC(=O)c1ccc(CN(c2cccc(Cl)c2)S(C)(=O)=O)cc1	/	.	/	/	/	/
Cc1nc(-c2cccc(S(=O)(=O)N3CCCCCC3)c2)cs1	.	/	.	/	.	/
Cc1ccc(S(=O)(=O)N(C)c2ccc(C(=O)N3CCCCC3)cc2)cc1	.	/	2.1	/	.	/
CCCS(=O)(=O)c1c(S(=O)(=O)CCC)c2c(C)cccn2c1C(=O)OC	.	/	.	/	1.4	/
COc1ccc(C(=O)NNC(=O)c2cccc(C(=O)NNC(=O)c3ccc(OC)c(OC)c3)c2)cc1OC	/	.	/	/	/	/
CC(C)CC(NC(N)=O)c1ccccc1 (stereo not drawn)	/	.	/	/	/	/
Cc1cc(C)cc(OCC(=O)NCC2CCCO2)c1 (stereo not drawn)	/	.	.	-4.8	.	.
NC(=O)c1ccccc1NC(=O)c1ccc2c(c1)OCO2	/	.	/	/	/	/
Cn1c(-c2ccc3c(c2)OCO3)cnc1NCc1ccc(Cl)cc1	.	.	.	-4.3	.	.
CCOC(=O)C1CCN(c2c(NCc3ccc(C(=O)NC(C)CC)cc3)c(=O)c2=O)CC1 (stereo not drawn)	.	.	.	-3.2	.	.

Screens as filed in PubChem.
